Results filed as inconclusive are left out. Unmarked numbers belong to inactive results. The source made the active and inactive calls. Calls follow the shape of the dose curve; as a rule, active = well fitted inhibition curve with a large enough effect; inconclusive = small, poorly fitted or top-dose-only effect, or effect the other way; inactive = flat fitted curve, though single readings scatter.
test: Counterscreen Assay for Enhancers of SMN2 Splice Variant Expression: Modulation of SMN1 Expression for Further Probe SAR; details: HEK293 SMN1-luciferase reporter, luminescence, 30-36 h; series mostly up to 46.1 µM; activity change, negative = inhibition: at the top concentration
Text: NIH Chemical Genomics Center [NCGC] NIH Molecular Libraries Probe Production centers Network [MLPCN] MLPCN Grant: R03 MH084179-01 Assay Submitter (PI): Elliot Androphy NCGC Assay Overview: Spinal muscular atrophy (SMA) is caused by insufficient levels of the survival motor neuron protein SMN. The SMN locus on chromosome 5q13 contains two inverted copies of SMN called SMN1 and SMN2 which are 99% identical at the amino acid level. SMN1 is a fully functional protein and SMN2 skips exon 7 90% of the time. Skipping of exon 7 produces non-functional protein product. 10% of the SMN2 protein includes exon 7 and is fully functional. In the SMA disease state, mutations in the SMN1 locus are the cause of the disease state. Because only 10% of SMN2 is of the fully functional form, it is not sufficient to overcome the deficiency produced by the loss of the SMN1 product. A therapy that either increases the amount of SMN2 product made increases the inclusion of exon 7 has been proposed for the treatment of SMA. We have designed an assay to identify small molecules that can increase the amount of functional SMN2 product by appending a luciferase reporter gene after the native SMN2 gene, such that inclusion of exon 7 in the expressed product places the luciferase sequence in frame, thus generating functional luciferase enzyme. As a counterscreen for nonspecific modulators of expression, we have run compounds through a similar assay that measures expression of an SMN1-luciferase chimera.
NCGC Assay Protocol Summary: This screen utilizes a luciferase reporter gene assay, combining the promoter with the major portion of the native SMN1 cDNA (exons 1 -7, intron 8 , exon 8 fused to luciferase) stably expressed in HEK293 cells. Compounds that increase luciferase signal presumably enhance expression of the functional SMN1 splice variant. Passaging media contained DMEM w/ glutamax (+phenol red) 10% FCS, 1x pen/strep, 200 ug/ml hygro, 1x sodium pyruvate. Assay media contained DMEM w/ glutamax (-phenol red) 10% FCS, 1x pen strep, 1x pyruvate Sequence, Parameter, Value, Description (1) Cells, 5 uL, 2000 cells/well, 1536 TC treated White solid bottom plate (2) Time, 10-12 hours, 37C 5% CO2 (3) Compound, 23 nl, MLSMR Library (4) Control Compound, 23 nL, Sodium butyrate st 4.5mM (final) conc (5) Time, 30-36 hours, 37C 5% CO2 (6) Reagent, 3 ul, One Glo (TM) from Promega (7) Time, 5-15 minutes, Room temp (8) Detector, Viewlux: luminescent read, 60 second integration, high speed 2x binning Keywords: Spinal muscular atrophy, SMA, SMN2, high throughput screening, MLSMR, MLPCN, NIH Roadmap, qHTS and NCGC

SMILES	Potency	activity change, negative = inhibition [%]
NC(=O)C1CCN(c2ncc(-c3ccc4c(c3)OCCO4)s2)CC1	1.22 µM (active)	
O=C(C1CCN(c2nc(-c3ccc(Br)cc3)cs2)CC1)N1CCOCC1		-15.1
NC(=O)C1CCN(c2nc(-c3ccc4c(c3)OCCCO4)cs2)CC1	7.72 µM (active)	
N#CC1CCN(c2nc(-c3ccc(Br)cc3)cs2)CC1		-22
CC(=O)N1CCN(c2nc(-c3ccc(Br)cc3)cs2)CC1	15.4 µM (active)	
NC(=O)C1CCN(c2nc(-c3ccc4c(c3)CCO4)cs2)CC1		-6.44
NC(=O)C1CCN(c2nc(-c3ccc(C(F)(F)F)cc3)cs2)CC1		-27.4
CN(C)c1cccc(-c2cnc(N3CCC(C(N)=O)CC3)nc2)c1	1.22 µM (active)	
COc1ccc(-c2cnc(N3CCC(C(N)=O)CC3)s2)cc1OC		-10.1
O=C(C1CCN(c2nc(-c3ccc(Br)cc3)cs2)CC1)N1CCNCC1		11.6
O=C(NCCc1ccccc1)C1CCN(c2nc(-c3ccc(Br)cc3)cs2)CC1		-15.8
NC(=O)C1CCN(c2nnc(-c3ccc4c(c3)OCCCO4)s2)CC1	1.54 µM (active)	
CNC(=O)C1CCN(c2nc(-c3ccc(Br)cc3)cs2)CC1		-20.8
CN(C)c1cccc(-c2ccnc(N3CCC(C(N)=O)CC3)n2)c1		-22
CN(C)c1cccc(-c2nnc(N3CCC(C(N)=O)CC3)s2)c1	6.14 µM (active)	
Brc1ccc(-c2csc(N3CCNCC3)n2)cc1	30.7 µM (active)	
CC(C)Oc1ccc(-c2csc(N3CCC(C(N)=O)CC3)n2)cc1		-20.3
N#Cc1ccc(-c2csc(N3CCC(C(N)=O)CC3)n2)cc1		-8.95
CC(=O)Nc1ccc(-c2csc(N3CCC(C(N)=O)CC3)n2)cc1		17.6
COc1cc(OC)cc(-c2csc(N3CCC(C(N)=O)CC3)n2)c1		13.7

SMILES	Potency	activity change, negative = inhibition [%]
NC(=O)C1CCN(c2nc(-c3ccccc3Cl)cs2)CC1		-10.1
NC(=O)C1CCN(c2nnc(-c3ccc(Br)cc3)s2)CC1	12.2 µM (active)	
CC(C)COc1ccc(-c2csc(N3CCC(C(N)=O)CC3)n2)cc1		-19.3
CN(C)c1cccc(-c2cc(N3CCC(C(N)=O)CC3)ncn2)c1		-22.8
NC(=O)C1CCN(c2nc(-c3ccccc3[N+](=O)[O-])cs2)CC1		15.1
N#Cc1ccccc1-c1csc(N2CCC(C(N)=O)CC2)n1		-5.52
Cc1ccc(-c2nnc(N3CCC(C(N)=O)CC3)s2)cc1	6.14 µM (active)	
CS(=O)(=O)c1ccc(-c2csc(N3CCC(C(N)=O)CC3)n2)cc1		-2.95
Cc1cnc(N2CCC(C(N)=O)CC2)nc1-c1cccc(N(C)C)c1		17.8
CC(C)Oc1cccc(-c2ccnc(N3CCC(C(N)=O)CC3)n2)c1	9.72 µM (active)	
NC(=O)C1CCN(c2nc(-c3ccc(OC(F)(F)F)cc3)cs2)CC1		5.89
NC(=O)C1CCN(c2ncc(-c3cccc(N4CCCC4)c3)s2)CC1	12.2 µM (active)	
O=C(O)C1CCN(c2ncc(-c3ccc4c(c3)OCCCO4)s2)CC1	0.244 µM (active)	
c1c[nH]c(C2CCN(c3ncc(-c4ccc5c(c4)OCCCO5)s3)CC2)n1	9.72 µM (active)	
NC(=O)C1CCN(c2nc(-c3ccccc3)cs2)CC1		-16.6
O=C(Nc1ccccc1)C1CCN(c2ncc(-c3ccc4c(c3)OCCCO4)s2)CC1	0.487 µM (active)	
COc1ccccc1-c1csc(N2CCC(C(N)=O)CC2)n1		9.84
O=C(Nc1ccccc1)C1CCN(c2nc(-c3ccc(Br)cc3)cs2)CC1		-16.1
CSc1ccc(-c2cnc(N3CCC(C(N)=O)CC3)s2)cc1	0.972 µM (active)	
Cc1cccc(-c2csc(N3CCC(C(N)=O)CC3)n2)c1		5.68
